From PubChem BioAssay (NCATS)
The source made the active and inactive calls.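 The calls were made as follows: active = compounds whose dose series gives a full or clear partial fitted curve of increased nuclear translocation; inconclusive = weak partial curve or effect only at the top dose; inactive = no dose-dependent translocation response.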

biological target: Glucocorticoid receptor (Homo sapiens) (UniProt P04150); assay: GR-GFP Redistribution (AID 450); details: U2OS GR-GFP nuclear translocation, laser cytometry, 2 h; series mostly up to 20.6 µM
Sequence (P04150 whole entry, looked up): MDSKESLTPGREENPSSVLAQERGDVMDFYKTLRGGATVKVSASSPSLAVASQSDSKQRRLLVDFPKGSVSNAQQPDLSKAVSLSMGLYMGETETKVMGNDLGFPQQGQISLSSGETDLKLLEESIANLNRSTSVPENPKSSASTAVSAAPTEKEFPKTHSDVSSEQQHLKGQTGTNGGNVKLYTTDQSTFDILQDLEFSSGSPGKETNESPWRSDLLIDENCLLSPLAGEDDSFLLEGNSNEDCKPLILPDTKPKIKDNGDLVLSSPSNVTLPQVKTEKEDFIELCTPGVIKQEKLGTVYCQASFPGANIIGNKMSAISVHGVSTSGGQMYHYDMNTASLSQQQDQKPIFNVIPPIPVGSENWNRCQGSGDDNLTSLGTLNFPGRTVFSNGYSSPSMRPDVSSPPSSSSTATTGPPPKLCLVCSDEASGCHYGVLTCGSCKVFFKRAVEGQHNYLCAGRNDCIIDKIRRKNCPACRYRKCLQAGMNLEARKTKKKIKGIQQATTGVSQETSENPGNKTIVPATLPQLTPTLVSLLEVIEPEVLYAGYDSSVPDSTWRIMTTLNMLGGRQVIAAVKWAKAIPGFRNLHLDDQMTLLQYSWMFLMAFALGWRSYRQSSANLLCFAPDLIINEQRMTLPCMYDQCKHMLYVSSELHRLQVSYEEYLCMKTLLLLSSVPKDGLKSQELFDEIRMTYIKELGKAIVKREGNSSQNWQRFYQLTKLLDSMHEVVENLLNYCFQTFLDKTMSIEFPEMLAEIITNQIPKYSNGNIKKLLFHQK
Potency is read from the fitted curve at half-maximal effect.

Potency, inactive:
CCCOc1ccc(/C(O)=C2/C(=O)C(=O)N(CCCN3CCOCC3)C2c2ccncc2)cc1 (stereo not given) > 20.6 µM
O=C(O)C1CC(=O)N(Cc2cccs2)C1 (stereo not given) > 20.6 µM
Cn1nnnc1-c1cc(Br)ccc1NC(=O)c1ccccc1 > 20.6 µM
COCCOC(=O)C1=C(C)OC(N)=C(C#N)C1c1ccco1 (stereo not given) > 20.6 µM
CC1(C)Cc2nc(N)c(C(=O)NCCO)cc2CO1 > 20.6 µM
O=C1CC(c2ccccc2)n2nc(N3C(=O)c4ccccc4C3=O)nc2N1 (stereo not given) > 20.6 µM
O=C(NCCC1=CCCCC1)c1ccc(=O)oc1 > 20.6 µM
FC(F)(F)c1cccc(-n2cccc2/C=N/n2cnnc2)c1 > 20.6 µM
COc1cccc(-c2nn3c(-c4ccco4)nnc3s2)c1 > 20.6 µM
COc1cccc(NC(=O)c2cc(C(=O)Nc3cccc(OC)c3)n(C)n2)c1 > 20.6 µM
C(=N\n1cnnc1)/c1cccnc1 > 20.6 µM
CCSc1nc(N)c2c3c(sc2n1)CCC3 > 20.6 µM
N#Cc1cccc(-n2c(-c3ccccc3)nnc2-c2ccccc2)c1C#N > 20.6 µM
C=CCNc1nc(-c2cccc(OC)c2O)nc2ccccc12 > 20.6 µM
Cc1cc(NC(=O)CSc2nc(-c3cccnc3)ccc2C#N)no1 > 20.6 µM
CC(=O)N1CCC2(CC1)C(C#N)=C(N)Oc1n[nH]c(C(F)(F)F)c12 > 20.6 µM
OCCOCCNc1ncnc2c1cnn2-c1ccc(Cl)cc1 > 20.6 µM
CCC(NC(=O)Nc1cc(OC)c(OC)c(OC)c1)(C(F)(F)F)C(F)(F)F > 20.6 µM
CC(C)Cc1nc(NCCN2CCOCC2)c(C#N)c2c1COC(C)(C)C2 > 20.6 µM
COc1cc(C2C(C(=O)c3sc(C)nc3C)=C(O)C(=O)N2CCN(C)C)cc(OC)c1OC (stereo not given) > 20.6 µM
Cc1c(Cl)cccc1N1C(=O)C2ON(c3ccccc3)C(c3cccnc3)C2C1=O (stereo not given) > 20.6 µM
CC(=O)NC(=O)Nc1sc(=S)n(C)c1C > 20.6 µM
CCOc1ccc(C2CC(c3ccccc3)Nc3nc(N)nn32)cc1 (stereo not given) > 20.6 µM
CCOCc1nc(N)[nH]c(=O)c1Cc1ccc(OC(C)C)cc1 > 20.6 µM
Cc1cc(O)ccc1-c1cnc2ccccc2n1 > 20.6 µM
C/C(=N\O)c1c(C)c2ccccc2n1C > 20.6 µM
CCCOc1cccc(C2/C(=C(/O)c3ccc(F)cc3)C(=O)C(=O)N2CCN(C)C)c1 (stereo not given) > 20.6 µM
COC(=O)C1=C(C)N=C2SC(C)C(=O)N2C1c1ccc(C(=O)OC)cc1 (stereo not given) > 20.6 µM
CCOC(=O)c1[nH]c2ccc(C)cc2c1N > 20.6 µM
c1coc(-c2nnc3sc(C4CCCCC4)nn23)c1 > 20.6 µM
Cc1c(N2C(=O)SC(CC(=O)O)C2=O)c(=O)n(-c2ccccc2)n1C (stereo not given) > 20.6 µM
COC(=O)c1[nH]c(C)c(/C(O)=C2\C(=O)C(=O)N(CCN3CCOCC3)C2c2cccnc2)c1C (stereo not given) > 20.6 µM
C[N+](C)(C)CCOP(=O)([O-])OC[C@H](O)CO > 20.6 µM
CC(=O)Nc1ccc(Oc2ccc3nc(C)[nH]c3c2)cc1 > 20.6 µM
CN=c1sc2ccccc2n1CC(O)COc1ccccc1 (stereo not given) > 20.6 µM
COc1ccccc1C1/C(=C(/O)c2ccc(C)cc2)C(=O)C(=O)N1Cc1ccco1 (stereo not given) > 20.6 µM
COC(=O)c1cc(Br)c(=O)n(-c2nccs2)c1 > 20.6 µM
Cc1cc(/C=N/n2cnnc2)c(C)n1-c1ccc2c(c1)OCO2 > 20.6 µM
S=C(N=Nc1ccccc1)NNc1ccccc1 > 20.6 µM
CCO/C(C)=N/n1c2nc3ccccc3nc2c2c(=O)n(CC(C)C)c(C)nc21 > 20.6 µM
